SMILES strings stand for the structures. Results filed as inconclusive are left out. Values without a mark were called inactive. Active and inactive are the calls of the source. Calls come from the whole dose curve; as a rule, active = well fitted inhibition curve with a large enough effect; inconclusive = small, poorly fitted or top-dose-only effect; inactive = flat fitted curve, though single readings scatter.

In one assay the test system is CRL-7250. Description: Cytotoxic Profiling of Annotated Libraries Using Quantitative High-Throughput Screening (AID 1296008). For max response: % is set by controls: 0 for no effect and ±100 for the full control effect. Note: potency is the fitted concentration of half-maximal effect. The note with it: Five cell lines viability, CellTiter-Glo ATP luminescence, 48-72 h; max response: active compounds read low. The essentials:
(§1)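 Cells exposed to compounds for 48 or 72 hr at 37 degrees Celsius. Viability read as ATP-coupled luminescence with CellTiter-Glo after 10 min at room temperature.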
Background: Cellular ATP, detected with luciferase, serves as a proxy for viable cell number.

The next assay deals with HEK293. The description is as above. The note with it: Five cell lines viability, CellTiter-Glo ATP luminescence, 48-72 h; max response: active compounds read low. The essentials:
as §1

The test system of assay [1] is HaCat. Described as above. The note with it: Five cell lines viability, CellTiter-Glo ATP luminescence, 48-72 h; max response: active compounds read low. The method in brief: as §1
The test system of another assay is KB-3-1. The assay is described as above. Conditions: Five cell lines viability, CellTiter-Glo ATP luminescence, 48-72 h; max response: active compounds read low. The method in brief: as §1
The test system of a further assay is NIH3T3. The assay is described as above. Conditions: Five cell lines viability, CellTiter-Glo ATP luminescence, 48-72 h; max response: active compounds read low. The essentials:
as §1

Assay [2] relates to HACAT. The experiment in a line: qHTS assay to identify novel small-molecules to repurpose for Merkel cell carcinoma treatment (AID 1296009). The note with it: MCC and control cell lines, CellTiter-Glo viability, 72 h; at 44.8 µM (top of the series) unless noted. The method in brief: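 Cells were treated for 72 hr at 37 degree celsius with compounds in 8- or 11-point dose response. Viability was read by CellTiter-Glo luminescence, normalized to no-cell (cytotoxicity) and DMSO controls.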
For orientation: qHTS replaces the single test concentration by a dilution series.
Note: nearly all actives have a fitted effect of over 60% in size.

Consider `COc1cc(C[C@@H](CO)[C@H](CO)Cc2ccc(O)c(OC)c2)ccc1O`, for which the max response is -0.633% in the assay with CRL-7250, -2.88% with HEK293 and 3.84% with KB-3-1. The compound was classed as inactive in the assay with HaCat [1], in the assay with NIH3T3 and with HACAT [2].

As for `C[C@H](NC(=O)Cc1cc(F)cc(F)c1)C(=O)N[C@H](C(=O)OC(C)(C)C)c1ccccc1`, the max response is -1.21% in the assay on CRL-7250, -28.5% in the assay with HEK293, -8.93% in the assay on KB-3-1 and -8.45% with NIH3T3. Further, the call in the assay with HaCat [1] and in the assay on HACAT [2] was inactive.

For the compound `CC(C=CC(=O)NO)=C[C@@H](C)C(=O)c1ccc(N(C)C)cc1`, the Potency in the assay on CRL-7250 is 5260 nM (active); with HEK293, 1050 nM (active); in the assay on HaCat [1], 2960 nM (active); in the assay with KB-3-1, 1180 nM (active); with NIH3T3 it was 1480 nM (active).

As to `CCCCCCCCCCCCCCCC(=O)OC[C@@H](NC(=O)C(Cl)Cl)[C@H](O)c1ccc([N+](=O)[O-])cc1`, the max response in the assay on CRL-7250 is -9.61%; in the assay on HEK293, 2.69%; in the assay with NIH3T3, 0.666%. In addition, the compound was classed as inactive in the assay on HaCat [1], in the assay on KB-3-1 and with HACAT [2].

In the case of `Nc1ccn(C[C@@H](CO)OCP(=O)(O)O)c(=O)n1`, the results for the max response in the assay on CRL-7250, in the assay on HEK293 and with NIH3T3 were 3.98%, -0.164% and 0.667%, respectively. In addition, the outcome in the assay with HaCat [1] and in the assay with KB-3-1 was inactive. Moreover, in the assay on HACAT [2], the outcome was “inactive [at 17.4 µM]”.

Take `COc1ccc(C(C)=O)c(O)c1`: the max response in the assay with CRL-7250 was -6.37%; with HEK293 it was 0.614%; in the assay on HaCat [1], -4.96%; with KB-3-1, 4.34%; in the assay with NIH3T3, 2.86%.

As to `Nc1cccc2c1C(=O)N(C1CCC(=O)NC1=O)C2=O` (centres undefined), the max response in the assay on CRL-7250 was 1.13%; in the assay on HEK293 it was -10.8%; in the assay on KB-3-1, -7.31%; in the assay with NIH3T3, -1.24%. For the same compound, the compound was called inactive with HaCat [1] and with HACAT [2].

As for `COc1ccc2cc([S+]([O-])Cc3ncc(C)c(OC)c3C)nc2c1`, the result with CRL-7250 and in the assay with KB-3-1 was inactive. Moreover, the results for the max response with HEK293, in the assay on HaCat [1] and with NIH3T3 were 1.45%, 3.09% and -6.22%, respectively.

Turning to `Cc1onc(-c2ccccc2)c1C(=O)N[C@@H]1C(=O)N2[C@@H](C(=O)O)C(C)(C)S[C@@H]12`, the max response in the assay on CRL-7250 was -3.26%; with HEK293, -0.866%; with HaCat [1], -5.57%; in the assay on KB-3-1, 3.95%; with NIH3T3 it was -2.28%.

Consider `CNC(=O)c1cccc(-c2ccc3c(N4CCOC[C@H]4C)nc(N4CCOC[C@H]4C)nc3n2)c1`, for which the Potency is 46.9 nM (active) in the assay on CRL-7250; 105 nM (active) in the assay on HEK293; 10500 nM (active) with HaCat [1]; 118 nM (active) with KB-3-1; 418 nM (active) in the assay with NIH3T3.

Turning to `CC[C@H](CC[C@@H](C)[C@H]1CC[C@H]2[C@@H]3CC=C4C[C@@H](O)CC[C@]4(C)[C@@H]3CC[C@]12C)C(C)C`, the max response is -0.624% with CRL-7250; -8.75% with HEK293; 4.34% with HaCat [1]; -7.92% in the assay with KB-3-1; 4.37% in the assay on NIH3T3.

Consider `COc1cccc2c1C(=O)c1c(O)c3c(c(O)c1C2=O)C[C@@](O)(C(=O)CO)C[C@@H]3O[C@H]1C[C@H](N)[C@@H](O)[C@H](C)O1`, for which the Potency in the assay on CRL-7250 is 1180 nM (active); in the assay on HEK293, 132 nM (active); in the assay with HaCat [1], 372 nM (active); with KB-3-1, 743 nM (active); in the assay with NIH3T3 it was 235 nM (active).

As for `COc1cc(C(C)C)c(Oc2cnc(NC(CO)CO)nc2N)cc1I`, the max response in the assay with CRL-7250 was 3.93%; in the assay with HEK293, -7.36%; with HaCat [1], -12.7%; in the assay on KB-3-1, -2.87%; with NIH3T3 it was 1.73%.

Regarding `NC(=O)c1ncn([C@@H]2O[C@H](CO)[C@@H](O)[C@@H]2O)c1N`, the max response with CRL-7250 was -3.14%; in the assay on HEK293, 2.62%; with KB-3-1, 1.9%. Further, the compound was called inactive with HaCat [1], with NIH3T3 and in the assay with HACAT [2].

On to `C[C@@H](Oc1ccc2[nH]nc(C=Cc3cnn(CCO)c3)c2c1)c1c(Cl)cncc1Cl`, for which the Potency was 11800 nM (active) with CRL-7250; 13200 nM (active) with HEK293; 3320 nM (active) in the assay on HaCat [1]; 418 nM (active) in the assay with KB-3-1; 3720 nM (active) with NIH3T3.

With `O=c1[nH]c(=O)n([C@H]2C[C@@H](O)[C@@H](CO)O2)cc1C=CBr`, the max response was -10.9% in the assay with CRL-7250, -1.26% in the assay on HEK293 and -10.4% in the assay with HaCat [1]. The compound was called inactive with KB-3-1 and in the assay on NIH3T3.

Take `COc1ccc(Nc2nccc(NCCO)n2)cc1`: the max response in the assay with CRL-7250 is 1.05%; in the assay with HEK293, -0.619%; in the assay with HaCat [1], 0.234%; with KB-3-1, -27.2%; in the assay with NIH3T3 it was 1.01%.

Consider `CC(C)(C)[N+]([O-])=Cc1ccc(S(=O)(=O)O)cc1S(=O)(=O)O`, for which the max response in the assay on CRL-7250 was 1.88%; with HEK293, -0.289%; with HaCat [1], -17.9%; in the assay on KB-3-1, 9.38%; with NIH3T3, 0.254%.

Turning to `NC[C@H]1O[C@H](O[C@H]2[C@@H](O)[C@@H](O[C@H]3O[C@H](CO)[C@@H](O)[C@H](N)[C@@H]3O)[C@H](N)C[C@@H]2N)[C@H](N)C[C@H]1O`, the max response is -1.47% in the assay on CRL-7250, 0.89% with HEK293, 1.19% in the assay on KB-3-1 and -1.89% with NIH3T3. Also, the result with HaCat [1] and in the assay with HACAT [2] was inactive.

Turning to `COC(=O)C=CC(=O)OC`, the max response in the assay with CRL-7250 was -5.16%; in the assay on KB-3-1, 7.81%; in the assay with NIH3T3, -0.0603%. In addition, the call in the assay with HEK293, with HaCat [1] and with HACAT [2] was inactive.

Turning to `CC1(C)[C@H](O[C@H]2O[C@H](C(=O)O)[C@@H](O)[C@H](O)[C@H]2O[C@@H]2O[C@H](C(=O)O)[C@@H](O)[C@H](O)[C@H]2O)CC[C@@]2(C)[C@H]1CC[C@]1(C)[C@H]2C(=O)C=C2[C@H]3C[C@@](C)(C(=O)O)CC[C@]3(C)CC[C@]21C`, the results for the max response with CRL-7250 and with HEK293 were -14.3% and 0.699%, respectively. Besides, the result in the assay with HaCat [1], in the assay with KB-3-1, with NIH3T3 and with HACAT [2] was inactive.

For the origin of these results see PubChem BioAssay (NCATS).
